The campaign covered roughly 340,000 compounds. About 2,100 (0.62%) were called active.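 The calls were made as follows: active = first-screen hits whose inhibition reached a set limit at any dose in the follow-up dose series; inconclusive = inhibition above the set first-screen limit but never retested; inactive = the rest.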 The list is a sample of the results. Entries with a potency or affinity are not part of this list.
Molecular target: Rac GTPase-activating protein 1 (Homo sapiens) (UniProt Q9H0H5)
Sequence (Q9H0H5 whole entry, looked up): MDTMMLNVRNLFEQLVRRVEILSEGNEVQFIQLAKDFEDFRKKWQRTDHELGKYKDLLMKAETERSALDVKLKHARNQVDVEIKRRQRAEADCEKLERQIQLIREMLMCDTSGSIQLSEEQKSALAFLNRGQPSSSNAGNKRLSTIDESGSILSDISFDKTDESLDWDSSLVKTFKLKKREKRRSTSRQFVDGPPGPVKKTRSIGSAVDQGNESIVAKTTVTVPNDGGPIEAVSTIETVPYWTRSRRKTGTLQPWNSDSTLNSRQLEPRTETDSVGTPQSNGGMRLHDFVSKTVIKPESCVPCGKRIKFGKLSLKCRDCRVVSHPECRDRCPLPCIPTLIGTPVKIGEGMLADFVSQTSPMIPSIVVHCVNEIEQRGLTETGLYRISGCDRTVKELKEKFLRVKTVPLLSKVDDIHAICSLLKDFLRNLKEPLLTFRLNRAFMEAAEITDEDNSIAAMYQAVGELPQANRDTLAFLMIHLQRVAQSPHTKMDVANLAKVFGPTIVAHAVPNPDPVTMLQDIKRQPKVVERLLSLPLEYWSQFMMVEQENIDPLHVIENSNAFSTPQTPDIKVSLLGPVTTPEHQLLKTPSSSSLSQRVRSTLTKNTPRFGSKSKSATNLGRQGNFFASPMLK
Experiment: MgcRacGAP GTPase-activating activity inhibitors, confirmation, biochemical, ADP Hunter fluorescence, primary and confirmatory (AID 624330);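 also: fluorescence reports GDP produced by GAP-driven GTP hydrolysis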
Conditions: MgcRacGAP-stimulated Rac1 GTP hydrolysis, at 30 µM, stronger effect = higher value, GST-tagged Rac1 F28L mutant substrate

inhibition, inactive:
O=C(NCc1cccnc1)C1CC(c2cccc(Br)c2)=NO1 (stereo unspecified) 0.07%
CC(C(=O)NCc1ccc(F)cc1)c1ccc([N+](=O)[O-])cc1 (stereo unspecified) 8.32%
CN1CCN(S(=O)(=O)c2ccc(Oc3ccc(F)cc3Br)nc2)CC1 6.58%
CCC1CCCCN1C(=S)NC(=O)c1cc(Br)ccc1Cl (stereo unspecified) 4.56%
CCc1nnc(NC(=O)Cn2nnc(-c3ccccc3F)n2)s1 5.2%
CCCCCn1c2c(c(=N)c3ccccc31)CCC2 7.04%
CCCCCCCn1c2c(c(=N)c3ccccc31)CCC2 9.88%
O=C(CN1CCC(NC(=O)Nc2ccccc2)CC1)Nc1ccccc1F 5.94%
Cc1ccc(S(=O)(=O)N(C)c2ccccc2C(=O)N2CCOCC2)cc1 6.35%
O=C(Cc1ccc(Br)cc1)NCCc1ccc(F)cc1 9.29%
COc1ccc(S(=O)(=O)NC(C)C(=O)N2CCCC2)cc1Cl (stereo unspecified) 1.21%
Cc1ccc(-c2csc(Nc3ccccn3)n2)cc1 14%
CN(C)c1ccc(Nc2nc(-c3cccnc3)cs2)cc1 14.4%
c1ccc(-c2csc(Nc3ccccn3)n2)cc1 13.5%
Cc1ccnc(Nc2nc(-c3ccc(O)cc3O)cs2)c1 15.2%
COc1ccc(-c2csc(Nc3ccccc3)n2)cc1 15.5%
Cc1cccc(Nc2nc(-c3ccc(O)cc3O)cs2)n1 -2.8%
COc1cccc(Nc2nc(-c3cccnc3)cs2)c1 10.7%
CCOc1ccc(Nc2nc(-c3cccnc3)cs2)cc1 6.12%
Cc1cccc2cc(COC(=O)COc3ccccc3)c(=O)[nH]c12 12%
CCC(=O)Oc1ccc(NC(=O)CSCc2ccccc2)cc1 13.9%
COc1ccc(CCNC(=O)COC(=O)Cc2ccccc2[N+](=O)[O-])cc1 3.96%
CCOC(=O)c1ccc(S(=O)(=O)N2CC(=O)Nc3ccccc32)cc1 8.64%
CC(=O)Nc1ccc(-c2csc(Nc3ncccn3)n2)cc1 7.36%
COc1ccc(-c2csc(NCc3ccco3)n2)cc1 12%
c1coc(CNc2nc(-c3ccncc3)cs2)c1 5.25%
Cc1ccc(Nc2nc(-c3c(C)nc4ncccn34)cs2)cc1 11.3%
c1cncc(Nc2nc(-c3ccncc3)cs2)c1 6.09%
c1ccc(-c2csc(Nc3cccnc3)n2)cc1 3.24%
Cc1nc2ncccn2c1-c1csc(Nc2ccccc2)n1 11%
c1ccc(-c2csc(Nc3ncccn3)n2)cc1 0.5%
